Compound activity from PubChem.
In the library only some 1.2% were active in any assay of this set; here they are far more common.
VCAM1 TNFa inh – inhibitors of TNFa-induced VCAM1 expression, primary screen, imaging, HUVEC, TNFa stimulus, immunofluorescence | HUVEC TNFa-induced VCAM-1 immunofluorescence, high-content imaging | actives 0.48% (n = 95,000) | AID 802, 2007 | inhibition, % at 2 µM;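 active = inhibition above the batch mean plus 3 SD, with images confirmed as a hit by eye, cut at about 37% in these data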
NFkB transloc inh – inhibitors of IL-1B driven NFkB p65 nuclear import, primary screen, imaging, HUVEC, IL-1B stimulus, high-content imaging; HUVEC IL-1B NFkB p65 nuclear translocation imaging; inhibition, % at 2 µM; actives 0.43% (n = 94,000); AID 796, 2007;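 active = inhibition above about 30% together with a positive call from visual inspection of the well image, limit read from the data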;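 also: nuclear over cytoplasmic p65 intensity ratio measured by imaging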
HUVEC tox TNFa – cytotoxicity in TNFa-stimulated HUVEC, primary screen, cytotoxicity control for VCAM1 expression modulator project, imaging, Hoechst nuclei count; HUVEC TNFalpha-stimulated, Hoechst cell count; cell count reduction, % at 2 µM; actives 0.17% (n = 93,000); AID 848, 2007;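 active = cell count reduction exceeding the screen mean by over 5 SD, scaled to untreated wells per plate, cut at about 78% in these data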;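 also: cells counted after 24 h of TNF alpha exposure following the 1 h pretreatment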
IL1B NFkB pot – enhancers of NFkB p65 translocation in HUVEC – imaging, IL-1B stimulus, high-content imaging, primary screen; activation, % at 2 µM; AID 819, 2007; HUVEC IL-1B NFkB p65 nuclear translocation imaging; actives 0.3% (n = 94,000);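 active = activation above 40%, about the mean plus 3 SD, also judged a hit on visual image review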;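 also: percent activation is computed from the nuclear over cytoplasmic p65 intensity ratio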
Phagocyt inh – inhibitors of macrophage phagocytosis, primary screen, imaging, J774A.1 cells, IgG beads; inhibition, % at 5 µM; J774A.1 macrophage IgG-bead phagocytosis; AID 1029, 2008; actives 0.07% (n = 110,000);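 active = inhibition above the mean of the plate negative controls plus 5 SD, cut at about 13% in these data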;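 also: phagocytic index as fraction of beads internalized from green versus red external bead signal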
HUVEC tox IL1B – cytotoxicity in IL-1B stimulated HUVEC, primary screen, cytotoxicity control for IL-1B NFkB translocation project, imaging, Hoechst nuclear count, IL-1B stimulus; HUVEC cell count loss; actives 0.41% (n = 94,000); AID 845, 2007; cell count reduction, % at 2 µM;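 active = cell count reduction more than 3 SD above the screen-wide mean, cut at about 70% in these data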
Numbers stand for hits; [ ] = dose if it differs, or a comment.

Screening CCOc1ccccc1N1CCN(C(=O)c2cccc(-c3ccc(O)cc3)c2)CC1 returned VCAM1 TNFa inh 44, NFkB transloc inh inactive, HUVEC tox TNFa inactive, IL1B NFkB pot inactive, Phagocyt inh inactive and HUVEC tox IL1B inactive.
For CCN(CC)c1ccc(-c2nn3c(-c4n[nH]c5c4CCC5)nnc3s2)cc1 the results were VCAM1 TNFa inh 47.5, NFkB transloc inh inactive, HUVEC tox TNFa inactive, IL1B NFkB pot inactive and HUVEC tox IL1B inactive.
For CCOC(=O)COc1ccc2ccccc2c1/C=C/[N+](=O)[O-] the results were Phagocyt inh inactive.
For N#Cc1ccc(CNc2cnccn2)cc1 the results were VCAM1 TNFa inh inactive, NFkB transloc inh inactive, HUVEC tox TNFa inactive, IL1B NFkB pot inactive and HUVEC tox IL1B 93.7.
Screening Cc1cc(N2CCOCC2)c2c(N)c(C)cc(C)c2n1 returned VCAM1 TNFa inh 100, NFkB transloc inh inactive, IL1B NFkB pot inactive, Phagocyt inh inactive and HUVEC tox IL1B inactive.
For COc1ccc(S(=O)(=O)N2CCCC2C(=O)Nc2ccc(C)cc2)cc1 (stereo not drawn) the results were VCAM1 TNFa inh 97, NFkB transloc inh inactive, HUVEC tox TNFa inactive, IL1B NFkB pot inactive, Phagocyt inh inactive and HUVEC tox IL1B inactive.
`Cc1ccccc1Cn1nc(C)c(NC(=O)c2nc3n(n2)C(C(F)F)CC(C)N3)c1C` (stereo not drawn) gave VCAM1 TNFa inh inactive, NFkB transloc inh inactive, HUVEC tox TNFa inactive, IL1B NFkB pot inactive, Phagocyt inh inactive and HUVEC tox IL1B inactive.
O=Cc1cn(-c2ccc(F)cc2)c2ccccc12 was read as Phagocyt inh inactive.
CCNc1nc(NCC)n2c(SC(C(=O)Nc3cc(Cl)cc(Cl)c3)c3ccccc3)nnc2n1 (stereo not drawn) was read as Phagocyt inh inactive.
O=C(COC(=O)CCC(NC(=O)OCc1ccccc1)C(=O)OCC(=O)Nc1ccccc1)Nc1ccccc1 (stereo not drawn) was read as Phagocyt inh inactive.
For CC1=CCC2COC(c3ccc[n+](Cc4ccccc4)c3)C1C2 (stereo not drawn) the results were Phagocyt inh inactive.
Screening CNc1nc(SCC(=O)OC)nc(N2CCOCC2)n1 returned Phagocyt inh 74.2[artifact].
O=S(=O)(c1ccc2c(c1)OCCCO2)N1CCNCC1 was read as VCAM1 TNFa inh 84, NFkB transloc inh inactive, HUVEC tox TNFa 84, IL1B NFkB pot inactive, Phagocyt inh inactive and HUVEC tox IL1B inactive.
For CCSC1=C(C#N)C(c2ccc3c(c2)OCO3)C2=C(CCCC2=O)N1 (stereo not drawn) the results were VCAM1 TNFa inh inactive, NFkB transloc inh inactive, HUVEC tox TNFa inactive, IL1B NFkB pot 66.3, Phagocyt inh inactive and HUVEC tox IL1B inactive.
For COc1ccc(OCCCC(=O)Nc2cccc([N+](=O)[O-])c2C)cc1 the results were Phagocyt inh inactive.
C1=Nc2c(NCc3ccccc3)ncnc2Oc2ccccc21 was read as VCAM1 TNFa inh inactive, NFkB transloc inh 98, HUVEC tox TNFa inactive, IL1B NFkB pot inactive, Phagocyt inh inactive and HUVEC tox IL1B 91.
CCOC(=O)C1=C(C)N=C2SC(C(=O)OC)=CC(=O)N2C1c1cc(OC)c(OC)c(OC)c1 (stereo not drawn) was read as Phagocyt inh inactive.
For C=CCN(CC=C)CC(=O)Nc1ccc(S(N)(=O)=O)cc1 the results were VCAM1 TNFa inh inactive, NFkB transloc inh 42, HUVEC tox TNFa inactive, IL1B NFkB pot inactive and HUVEC tox IL1B inactive.
CCN(CC)c1ccc(NC(=O)COC(=O)COc2ccccc2[N+](=O)[O-])cc1 was read as Phagocyt inh inactive.
COc1cc(OC)c(/C=N/n2c(C)nnc2C)c(OC)c1 was read as Phagocyt inh inactive.
`CC(=O)Nc1ccccc1-c1nc2ccc(C(=O)N3CCN(c4ccccc4)CC3)cc2[nH]c1=O` gave VCAM1 TNFa inh inactive, NFkB transloc inh 38, HUVEC tox TNFa inactive, IL1B NFkB pot inactive, Phagocyt inh inactive and HUVEC tox IL1B inactive.
CN(CC(O)COCc1ccc2c(c1)OCO2)C1CCCCC1 (stereo not drawn) was read as Phagocyt inh inactive.
Screening Cn1c(COc2ccc3ccccc3c2)nnc1SCC(=O)OC1CCCCC1 returned VCAM1 TNFa inh inactive, NFkB transloc inh inactive, HUVEC tox TNFa inactive, IL1B NFkB pot 41 and HUVEC tox IL1B inactive.
`CCCc1c(O)nc(SCCN(CC)CC)[nH]c1=O` gave VCAM1 TNFa inh inactive, NFkB transloc inh 32, HUVEC tox TNFa inactive, IL1B NFkB pot inactive, Phagocyt inh inactive and HUVEC tox IL1B 89.
Cc1noc(C)c1COc1ccc(C(=O)OC(C)C(=O)Nc2ccc(S(=O)(=O)N3CCOCC3)cc2)cc1 (stereo not drawn) was read as Phagocyt inh inactive.
Screening COc1ccccc1-n1c(C)nnc1SCC(=O)Nc1cccc(C(C)=O)c1 returned VCAM1 TNFa inh inactive, NFkB transloc inh 96, HUVEC tox TNFa inactive, IL1B NFkB pot inactive, Phagocyt inh inactive and HUVEC tox IL1B 80.
`O=C(NCc1cccnc1)c1cccn2c(=O)c3sccc3nc12` gave VCAM1 TNFa inh inactive, NFkB transloc inh inactive, HUVEC tox TNFa inactive, IL1B NFkB pot inactive and HUVEC tox IL1B inactive.
O=C(Nc1ccc2c(c1)OCO2)C1CCN(S(=O)(=O)Cc2ccccc2)CC1 was read as VCAM1 TNFa inh inactive, NFkB transloc inh inactive, HUVEC tox TNFa inactive, IL1B NFkB pot inactive, Phagocyt inh inactive and HUVEC tox IL1B inactive.
Screening CCCCn1ccnc1C(=O)c1cc(S(=O)(=O)N2CCOCC2)ccc1C returned VCAM1 TNFa inh inactive, NFkB transloc inh 55, HUVEC tox TNFa inactive, IL1B NFkB pot inactive, Phagocyt inh inactive and HUVEC tox IL1B inactive.
Screening Cc1ccc(OCC(=O)N2CCCCCC2)c(C)c1 returned VCAM1 TNFa inh inactive, NFkB transloc inh inactive, HUVEC tox TNFa inactive, IL1B NFkB pot inactive, Phagocyt inh inactive and HUVEC tox IL1B 86.
`NS(=O)(=O)c1ccc(NC(=O)CCc2ccccc2)cc1` gave VCAM1 TNFa inh inactive, NFkB transloc inh inactive, HUVEC tox TNFa inactive, IL1B NFkB pot inactive, Phagocyt inh inactive and HUVEC tox IL1B inactive.
For CCSC1=N/C(=C/c2ccsc2)C(=O)N1c1ccccc1 the results were Phagocyt inh inactive.
Oc1ccc(-n2cnnn2)cc1 was read as VCAM1 TNFa inh inactive, NFkB transloc inh inactive, HUVEC tox TNFa inactive, IL1B NFkB pot inactive, Phagocyt inh inactive and HUVEC tox IL1B 89.
